Experimental data: PubChem BioAssay (Tox21)
Inconclusive results are not listed. Entries that show only a call come without a potency. Activity calls are given as the source filed them. Calls come from the whole dose curve.

Test: p53 small molecule agonists, cell-based qHTS assay: qHTS cell viability counter screen (AID 1963581); note: nearly all actives have a fitted effect of over 45% in size
In short: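 In the same plates used for the p53 bla reporter, HCT-116 cells given compounds for 16 h at 37 C received CellTiter-Glo; luminescence was recorded 30 min later at room temperature.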

CCc1ccc(CC)cc1
Potency: inactive

CC1=NN(c2ccc(C(=O)O)cc2)C(=O)C1
Potency: inactive
